In PubChem BioAssay (NCATS):
Results filed as inconclusive are left out. Activity calls are given as the source filed them. Unless noted, calls follow the shape of the full dose curve.

Assays:
[1] = qHTS for Inhibitors of the Functional Ribonucleoprotein Complex (vRNP) of Lassa (LASV) Arenavirus: LASV Primary Screen - GLuc reporter signal (AID 1347082; calls by dose curve; tested in HEK293 reporter line; also: nearly all actives have a fitted effect of over 60% in size)
[2] = qHTS for Inhibitors of the Functional Ribonucleoprotein Complex (vRNP) of Lassa (LASV) Arenavirus: Viability assay - alamar blue signal for LASV Primary Screen (AID 1347083; calls by dose curve; tested in HEK293 reporter line; also: nearly all actives have a fitted effect of over 80% in size)
[3] = qHTS for Inhibitors of the Functional Ribonucleoprotein Complex (vRNP) of Lymphocytic Choriomeningitis Arenaviruses (LCMV): Viability assay - alamar blue signal for LCMV Primary Screen (AID 1347085; calls by dose curve; tested in HEK293 reporter line; also: nearly all actives have a fitted effect of over 80% in size)
[4] = target: Nucleoprotein (Lymphocytic choriomeningitis virus (strain Armstrong)) (UniProt P09992); assay: qHTS for Inhibitors of the Functional Ribonucleoprotein Complex (vRNP) of Lymphocytic Choriomeningitis Arenaviruses (LCMV): LCMV Primary Screen - GLuc reporter signal (AID 1347086); also: nearly all actives have a fitted effect of over 70% in size

Measured: Potency
Potency is read from the fitted curve at half-maximal effect.

Nucleoprotein (Lymphocytic choriomeningitis virus (strain Armstrong)), sequence (P09992 whole entry, looked up): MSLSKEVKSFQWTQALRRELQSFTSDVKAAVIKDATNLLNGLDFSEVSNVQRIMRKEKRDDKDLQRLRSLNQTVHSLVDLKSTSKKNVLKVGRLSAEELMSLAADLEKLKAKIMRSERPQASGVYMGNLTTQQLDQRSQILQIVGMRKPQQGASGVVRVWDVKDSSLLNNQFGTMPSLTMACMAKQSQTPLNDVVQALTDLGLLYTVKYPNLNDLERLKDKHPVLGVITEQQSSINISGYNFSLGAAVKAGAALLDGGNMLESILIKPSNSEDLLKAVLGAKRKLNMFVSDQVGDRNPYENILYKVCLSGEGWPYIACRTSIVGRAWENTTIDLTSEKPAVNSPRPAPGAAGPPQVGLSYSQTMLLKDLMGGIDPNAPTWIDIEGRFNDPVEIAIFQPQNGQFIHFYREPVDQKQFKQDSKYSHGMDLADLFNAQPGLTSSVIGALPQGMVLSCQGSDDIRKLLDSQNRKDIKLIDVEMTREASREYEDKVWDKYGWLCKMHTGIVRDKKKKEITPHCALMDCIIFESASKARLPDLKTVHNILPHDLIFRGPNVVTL

CCCC(C)C(O)CC (stereo not given)
inactive: all assays above

CC(C)(O)c1cc2nc(-c3cnc(N)nc3)nc(N3CCOCC3)c2s1
active: [1] 385 nM | [2] 193 nM | [3] 769 nM | [4] 611 nM

O=C(O)C=C(Br)Br
inactive: all assays above

CC1C(=O)OC2C1CCC1(C)CCC(=O)C(C)C21 (stereo not given)
inactive: all assays above

O=C(/C=C/c1ccc(O)c(O)c1)c1ccc(O)cc1O
inactive: all assays above

COc1c(C)c2c(c(O)c1CC=C(C)CCC(=O)O)C(=O)OC2
active: [1] 6110 nM | [2] 3850 nM | [3] 13700 nM | [4] 7690 nM

O=c1c(-c2ccc(O)cc2)coc2cc(OC3OC(CO)C(O)C(O)C3O)ccc12 (stereo not given)
inactive: all assays above

CNC(=O)c1cccc(-c2ccc3c(N4CCOC[C@H]4C)nc(N4CCOC[C@H]4C)nc3n2)c1
active: [1] 137 nM | [2] 137 nM | [3] 153 nM | [4] 137 nM

CCCCC(C)/C=C(C)/C=C(\C)C(=O)NC1=CC(O)(/C=C/C=C/C=C/C(=O)NC2=C(O)CCC2=O)C2OC2C1=O (stereo not given)
inactive: all assays above

O=C1O[C@@H](c2ccc(O)cc2)Cc2cccc(O)c21
inactive: all assays above

COc1c(C(=O)/C=C/c2ccccc2)ccc2c1C=CC(C)(C)O2
inactive: all assays above

O=Cc1ccnc2ccccc12
inactive: all assays above

CC(=O)CCc1ccc(O)cc1
inactive: all assays above

C[C@]12CCC3C(C[C@@H](O)[C@H]4C[C@@H](O)CC[C@]34C)C1CC[C@@H]2O (stereo not given in full)
inactive: all assays above

O=C1CC(c2ccc(O[C@@H]3OC(CO)[C@@H](O)C(O)C3O)cc2)Oc2cc(O)ccc21 (stereo not given in full)
inactive: all assays above

CC1CC[C@@]2(OC1)O[C@H]1CC3[C@@H]4C[C@@H](O)[C@@]5(O)C[C@@H](O)[C@H](O)C[C@]5(C)[C@H]4CC[C@]3(C)[C@H]1[C@@H]2C (stereo not given in full)
inactive: all assays above

COc1cc(C)c(C(=O)Oc2cc(C)c(C(=O)O)c(O)c2C)c(OC)c1C
inactive: all assays above

CC(C)=CCC/C(C)=C/COc1c2occc2cc2ccc(=O)oc12
inactive: all assays above

O=C(CCc1ccc(O)cc1)c1c(O)cc(O)cc1O[C@@H]1O[C@H](CO)[C@H](O)[C@H](O)[C@H]1O
inactive: all assays above

COC(=O)/C=C/c1ccccc1
inactive: all assays above

COc1cc(CCc2cc(NC(=O)c3ccc(N4C[C@@H](C)N[C@@H](C)C4)cc3)n[nH]2)cc(OC)c1
active: [2] 34300 nM | [3] 43200 nM
inactive: [1] | [4]

C=C(C)C(O)COc1c2occc2c(OC)c2ccc(=O)oc12 (stereo not given)
inactive: all assays above

O=C1C=CC[C@H](/C=C/C[C@@H](O)C[C@H](O)CCc2ccccc2)O1
inactive: all assays above

O=C(O)c1cccc(Br)c1
inactive: all assays above

COc1c(O)ccc2c1-c1c3c(cc4c1C(C2)N(C)CC4)OCO3 (stereo not given)
inactive: all assays above

Nc1oc2ccccc2c1C(=O)Cc1ccccc1O[C@@H]1O[C@H](CO)[C@@H](O)[C@H](O)[C@H]1O
inactive: all assays above

O=C(NCCCCNCCCNC(=O)c1ccccc1)c1ccccc1
inactive: all assays above

O=C(OCC1OC(Oc2ccc(O)cc2)C(O)C(O)C1O)c1ccccc1 (stereo not given)
inactive: all assays above

CCCCCCCCC(=O)OCC
inactive: all assays above

O=C1c2cc(CO)cc(O)c2C(=O)c2c(O[C@@H]3OC(CO)[C@@H](O)[C@@H](O)[C@@H]3O)cccc21 (stereo not given in full)
inactive: all assays above
